FLuc inh-1 = Firefly luciferase inhibition profiling of diverse chemical library using quantitative high-throughput screening | purified P. pyralis luciferase, luminescence, biochemical | Potency, µM (highest dose often 115 µM), actives largely listed as inhibitors | AID 1347043, 2019 | 76,000 compounds, 2.5% hits; further: on the % scale 0 is the no-effect control and ±100 the full control effect; nearly all actives have a fitted effect of over 65% in size
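Biochemical qHTS: compound (6-point titration) added to 10uM D-luciferin plus 10uM ATP in Tris acetate pH 7.5 buffer with Mg, Tween-20 and BSA, then purified enzyme at 10nM; light output imaged.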
hNpr1 antagonist = Natriuretic polypeptide receptor (hNpr1) antagonism - Primary qHTS; 76,000 compounds, 1.6% hits; Atrial natriuretic peptide receptor 1 (Homo sapiens), P16066; Potency, µM (series often up to 46.3 µM), without a hit: top-dose activity change, negative = inhibition, actives largely listed as inhibitors; HEK293 hNpr1 GloSensor cGMP, ANP-stimulated luminescence; calls by dose curve; further: on the % scale 0 is the no-effect control and ±100 the full control effect; nearly all actives have a fitted effect of over 60% in size
Target sequence (P16066 whole entry, looked up): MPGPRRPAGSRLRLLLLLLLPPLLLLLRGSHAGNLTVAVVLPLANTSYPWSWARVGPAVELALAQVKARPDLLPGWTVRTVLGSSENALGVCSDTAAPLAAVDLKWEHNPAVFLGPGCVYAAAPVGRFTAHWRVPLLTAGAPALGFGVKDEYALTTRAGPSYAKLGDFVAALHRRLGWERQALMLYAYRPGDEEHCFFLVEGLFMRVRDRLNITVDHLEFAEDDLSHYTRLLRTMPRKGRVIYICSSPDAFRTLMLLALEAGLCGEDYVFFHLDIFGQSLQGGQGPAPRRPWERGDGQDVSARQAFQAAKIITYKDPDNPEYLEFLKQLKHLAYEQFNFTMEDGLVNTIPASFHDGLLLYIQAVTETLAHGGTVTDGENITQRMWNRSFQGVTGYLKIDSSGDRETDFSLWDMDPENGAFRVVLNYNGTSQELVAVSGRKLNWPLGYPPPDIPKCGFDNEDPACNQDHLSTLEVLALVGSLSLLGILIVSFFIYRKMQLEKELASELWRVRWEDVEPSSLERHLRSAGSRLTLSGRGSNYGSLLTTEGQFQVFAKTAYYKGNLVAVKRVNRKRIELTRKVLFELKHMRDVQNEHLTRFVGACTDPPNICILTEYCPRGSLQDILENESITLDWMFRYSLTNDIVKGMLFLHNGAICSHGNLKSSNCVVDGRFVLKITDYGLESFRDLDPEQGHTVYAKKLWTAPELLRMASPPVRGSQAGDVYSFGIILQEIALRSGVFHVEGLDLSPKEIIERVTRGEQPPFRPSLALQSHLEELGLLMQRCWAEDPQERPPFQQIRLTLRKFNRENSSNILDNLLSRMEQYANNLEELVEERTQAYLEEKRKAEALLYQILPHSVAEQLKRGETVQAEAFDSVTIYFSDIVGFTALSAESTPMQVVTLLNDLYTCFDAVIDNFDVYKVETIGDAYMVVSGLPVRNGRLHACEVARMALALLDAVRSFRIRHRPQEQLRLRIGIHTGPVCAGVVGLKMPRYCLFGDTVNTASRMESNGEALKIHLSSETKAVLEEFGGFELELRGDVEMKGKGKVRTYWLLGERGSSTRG
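Compound pre-incubated 30 min at room temperature on GloSensor-loaded HEK293 cells stably carrying hNpr1 and the pGS-40F cGMP biosensor. Stimulation uses hNppA at 0.1 nM final; luminescence is taken at baseline and 20 min post-agonist.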
3T3 cytotox = Cytotoxic Profiling in NIH 3T3 Cell Line of Diverse Libraries Using Quantitative High-Throughput Screening; NIH 3T3 viability, CellTiter-Glo ATP luminescence, 48-72 h; Potency, µM (series often up to 96.7 µM), inactives show at the top dose activity change, negative = cytotoxicity, actives largely listed as inhibitors; 94,000 compounds, 4.3% hits; further: on the % scale 0 is the no-effect control and ±100 the full control effect; nearly all actives have a fitted effect of over 55% in size
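ATP-dependent luminescence (CellTiter-Glo) served as the viability signal for NIH 3T3 cells treated with compound for 48 or 72 hr at 37 °C.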
HEK293 tox = Cytotoxic Profiling in HEK 293 Cell Line of Diverse Libraries Using Quantitative High-Throughput Screening; HEK 293 viability, ATP luminescence (CellTiter-Glo), 48-72 h; Potency, µM (titrated, usually from 115 µM), inactives show at the top dose activity change, negative = cytotoxicity, most hits filed as inhibitors; 94,000 compounds, 6.6% hits; AID 1345083, 2018; further: on the % scale 0 is the no-effect control and ±100 the full control effect; nearly all actives have a fitted effect of over 60% in size
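Cells seeded first (HEK 293, 250 cells/well), then compound added by pintool. Incubation ran 48 or 72 hr at 37 degree Celsius. CellTiter-Glo was added and luminescence imaged after 10 min at room temperature.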
SNCA viab count = GF-AFC viability counterscreen for inhibitors of alpha-synuclein gene (SNCA) expression. Potency, µM (series often up to 57.1 µM), for inactives: top-dose activity change, negative = cytotoxicity, most hits filed as cytotoxic. HEK-293-SNCA-luc viability, GF-AFC fluorescence, 24 h. AID 1671193, 2021. 150,000 compounds, 0.12% hits;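 further: 0% = DMSO-treated cells and -100% = medium-only wells without cells; nearly all actives have a fitted effect of over 30% in size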
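HEK-293-SNCA-luc cells (1500/well) plated 24 h, then exposed 24 h to a dilution series; GF-AFC added 30 min at 37C, fluorescence 405/540 nm; normalised to medium-only and DMSO wells, Hill fit.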
SNCA expr inh = Primary qHTS assay for inhibitors of alpha-synuclein gene (SNCA) expression; HEK-293 SNCA-luciferase knock-in, luminescence, 24 h; Potency, µM (series often up to 57.2 µM), for inactives: top-dose activity change, negative = inhibition, most hits filed as inhibitors; 140,000 compounds, 0.17% hits; AID 1671194, 2021;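 further: plate controls were DMSO cells for no effect and cell-free wells for full effect; nearly all actives have a fitted effect of over 45% in size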
FLuc SDR no ATP = Firefly luciferase (FLuc-C-HiBiT) SDR gain of signal screen - without ATP; shares compounds with FLuc inh-1; Potency, µM (top dose mostly 32.7 µM), inactives show at the top dose activation (signal gain), actives largely listed as activators; 1,300 compounds, 7.8% hits; Purified FLuc-C-HiBiT, Nano-Glo HiBiT luminescence, no ATP; further: nearly all actives have a fitted effect of over 55% in size
FLuc SDR ATP = Firefly luciferase (FLuc-C-HiBiT) SDR gain of signal screen - plus ATP | shares compounds with FLuc inh-1 | purified FLuc-C-HiBiT + ATP, HiBiT complementation luminescence | Potency, µM (top dose mostly 32.7 µM), inactives show at the top dose activation (gain of signal), actives largely listed as activators | 1,300 compounds, 8.7% hits | AID 1963319, 2024;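 further: signal reports ligand binding via conformational change of the enzyme rather than luciferase catalysis; % of control where 0% means no effect; nearly all actives have a fitted effect of over 55% in size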
FLuc inh-2 = Firefly luciferase (FLuc-C-HiBiT) enzymatic inhibition screen - Functional assay. Potency, µM (series often up to 32.7 µM), for inactives: at the top dose activity change, negative = inhibition, hits mostly inhibitors. 1,300 compounds, 42% hits. shares compounds with FLuc inh-1. AID 1963320, 2024. purified FLuc-C-HiBiT enzyme, luciferin luminescence; further: on the % scale 0 is the no-effect control and ±100 the full control effect; nearly all actives have a fitted effect of over 70% in size
The depositor's hits bear a star; [ ] = another dose, or the depositor's remark. Only some compounds are listed: those with a hit (about 7.2% of all), similar ones and a draw of the others. Unless noted, the call rests on the fitted dose curve; in most records, active means well fitted curve in the direction sought with a large enough effect; inconclusive means small, poorly fitted or top-dose-only effect, or another doubt; inactive means no such curve, though single readings can be large; an effect the other way counts as inactive or inconclusive. Potency means the concentration at half of the fitted maximal effect.

Results for c1ccc(-c2ccnc(NCCc3c[nH]c4ccccc34)n2)nc1 ?
FLuc inh-1: 8.9µM*; hNpr1 antagonist: -27%; 3T3 cytotox: inconclusive; HEK293 tox: inconclusive; SNCA viab count: -7%; SNCA expr inh: 66%; FLuc SDR no ATP: 16%; FLuc SDR ATP: 12%; FLuc inh-2: inconclusive

Results for Cc1ccc(NC(=O)N2CCC(CCNC(=O)c3ccco3)CC2)cc1F ?
FLuc inh-1: inactive; hNpr1 antagonist: 5%; 3T3 cytotox: inconclusive; HEK293 tox: -16%; SNCA viab count: 8%; SNCA expr inh: 35%

How did CC1(Cc2ccc3c(c2)OCO3)CCCN(C(=O)c2ccc3ncsc3c2)C1 (configuration not stated) do in these assays?
FLuc inh-1: 7.9µM*; hNpr1 antagonist: -23%; 3T3 cytotox: -19%; HEK293 tox: 45µM*; SNCA viab count: -22%; SNCA expr inh: -14%; FLuc SDR no ATP: inconclusive; FLuc SDR ATP: 18%; FLuc inh-2: inconclusive

What do the screens show for `N#Cc1cccc(CN2CCc3nc(C(=O)NCc4ccncc4)oc3CC2)c1`?
FLuc inh-1: inactive; hNpr1 antagonist: -26%[70.6 µM]; 3T3 cytotox: -26%[138 µM]; HEK293 tox: inconclusive; SNCA viab count: -3%[87.6 µM]; SNCA expr inh: -7%[87.6 µM]

What do the screens show for `O=C(Nc1nn(-c2cccc(F)c2)c2cccc(N3CCOC3=O)c12)C1CCC1`?
FLuc inh-1: inactive; hNpr1 antagonist: -8%; 3T3 cytotox: -23%; HEK293 tox: -10%; SNCA viab count: -4%; SNCA expr inh: 35%

Results for O=C(Nc1ccc(Cl)cc1)NC1CCN(Cc2ccc(-c3ccsc3)cc2)C1 (configuration not stated) ?
3T3 cytotox: inconclusive; HEK293 tox: inconclusive; SNCA viab count: 2%; SNCA expr inh: 7%

Results for O=c1n(-c2ccc(Cl)cc2)nc2n1CCN([S+](=O)([O-])c1cccs1)C2 ?
3T3 cytotox: inconclusive; HEK293 tox: -27%; SNCA viab count: -22%; SNCA expr inh: 8%

How did NC(=O)[C@@H]1CCCN1C(=O)c1ccc2oc(-c3cccc(F)c3)nc2c1 do in these assays?
FLuc inh-1: 11µM*; hNpr1 antagonist: 3%; 3T3 cytotox: inconclusive; HEK293 tox: inconclusive; SNCA viab count: 2%; SNCA expr inh: -27%; FLuc SDR no ATP: 17%; FLuc SDR ATP: 16%; FLuc inh-2: -19%

Results for COCCc1noc(CC2CCOC3(CCN(S(=O)(=O)c4cccc5cccnc45)CC3)C2)n1 (configuration not stated) ?
3T3 cytotox: -29%; HEK293 tox: inconclusive; SNCA viab count: 2%; SNCA expr inh: -7%

How did O=C(Nc1ccc(F)c(F)c1)C1CCN(C(=O)c2ncn3c2COC(c2ccc(F)cc2)C3)CC1 (configuration not stated) do in these assays?
FLuc inh-1: 14µM*; hNpr1 antagonist: -14%; 3T3 cytotox: -9%; HEK293 tox: inconclusive; SNCA viab count: 5%; SNCA expr inh: 7%; FLuc SDR no ATP: 12%; FLuc SDR ATP: inconclusive; FLuc inh-2: inconclusive

What do the screens show for `O=C(Nc1cccc(Cl)c1)C1CN(C2CCCCC2)C(=O)N1` (configuration not stated)?
3T3 cytotox: inconclusive; HEK293 tox: inconclusive; SNCA viab count: 5%[12.5 µM]; SNCA expr inh: -5%[87.6 µM]

Results for COc1cccc(-c2nc(-c3cccc(C(=O)O)c3)no2)c1 ?
FLuc SDR no ATP: 12µM*; FLuc SDR ATP: 0.007µM*; FLuc inh-2: 0.0039µM*

How did CCOc1ccc(NC(=O)CCc2c(C)nc3cc(-c4ccc(Cl)cc4)nn3c2C)cc1 do in these assays?
SNCA viab count: 12%; SNCA expr inh: inconclusive; FLuc SDR no ATP: 22%; FLuc SDR ATP: 0.99µM*; FLuc inh-2: 2.8µM*

What do the screens show for `O=C1C2CN(Cc3ccccc3Cl)CCC2OCCN1Cc1ccccc1` (configuration not stated)?
FLuc inh-1: inactive; hNpr1 antagonist: 2%[70.6 µM]; 3T3 cytotox: inconclusive; HEK293 tox: inconclusive; SNCA viab count: 5%[87.6 µM]; SNCA expr inh: -13%[87.6 µM]

What do the screens show for `O=C(C1CCCC1)N1CC2(CCN(C3CCCCC3)CC2)Cc2ccccc21`?
3T3 cytotox: inconclusive; HEK293 tox: inconclusive; SNCA viab count: -28%; SNCA expr inh: -22%

What do the screens show for `O=C(NCC1CCCO1)c1cc(-c2ccccc2F)cc2c1OCCN2Cc1cccnc1` (configuration not stated)?
FLuc inh-1: inactive; hNpr1 antagonist: -8%; 3T3 cytotox: inconclusive; HEK293 tox: inconclusive; SNCA viab count: -22%; SNCA expr inh: -13%

What do the screens show for `Cn1nc(C(=O)N2C[C@@H](Oc3cccnc3)C[C@H]2C(=O)N2CCOCC2)c2ccccc21`?
FLuc inh-1: inactive; hNpr1 antagonist: 5%; 3T3 cytotox: inconclusive; HEK293 tox: -2%; SNCA viab count: 1%; SNCA expr inh: 0%

How did CC(C)Oc1cccc2c1c(NC(=O)C1CCN(C)C1)nn2Cc1ccccc1 (configuration not stated) do in these assays?
FLuc inh-1: inactive; hNpr1 antagonist: -2%; 3T3 cytotox: inconclusive; HEK293 tox: inconclusive; SNCA viab count: 2%; SNCA expr inh: -4%

What do the screens show for `Cc1nnnn1CCC(=O)NCC1CCN(c2cnn(C)c(=O)c2)C1` (configuration not stated)?
FLuc inh-1: inactive; hNpr1 antagonist: 3%; 3T3 cytotox: 5%; HEK293 tox: -2%; SNCA viab count: 1%; SNCA expr inh: 22%
